Measured values: PubChem BioAssay AID1209 (Sanford-Burnham Center for Chemical Genomics, 2008)
Out of some 190,000 compounds screened, about 810 (0.43%) were called active. The full list was thinned out, with actives kept by preference. A number with no mark means an inactive call. Cut-off read from the data, not from the text of the source: active = inhibition above about 50%; inactive = the rest.

These compounds were tested against Mannose-6-phosphate isomerase (Homo sapiens) (UniProt P34949) (assay: MPI enzyme activity inhibition – biochemical, fluorescence intensity, coupled assay, primary screen (AID 1209;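 note: plate controls were DMSO vehicle for no effect and wells lacking substrate for full effect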)). Conditions: purified PMI enzyme, at 20 µM, active compounds read high.
Chain of Mannose-6-phosphate isomerase (Homo sapiens) (P34949 whole entry, looked up): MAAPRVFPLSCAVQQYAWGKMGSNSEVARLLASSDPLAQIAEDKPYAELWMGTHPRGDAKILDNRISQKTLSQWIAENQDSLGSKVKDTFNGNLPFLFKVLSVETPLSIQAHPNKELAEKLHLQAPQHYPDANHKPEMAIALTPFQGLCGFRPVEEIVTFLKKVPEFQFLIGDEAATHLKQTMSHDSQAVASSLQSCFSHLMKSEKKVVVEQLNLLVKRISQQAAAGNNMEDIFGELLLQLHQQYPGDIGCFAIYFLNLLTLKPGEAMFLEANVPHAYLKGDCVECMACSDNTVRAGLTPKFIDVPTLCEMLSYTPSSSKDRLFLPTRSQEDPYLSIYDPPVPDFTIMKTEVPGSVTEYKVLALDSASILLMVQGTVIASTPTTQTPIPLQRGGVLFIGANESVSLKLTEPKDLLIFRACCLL

SMILES | inhibition
NNC(=O)c1cccc(O)c1 | 10%
COc1ccc(N2CCN(C(=O)c3cccn4c(=O)c5ccccc5nc34)CC2)cc1 | -5.8%
CCC(C)c1ccccc1NC(=O)Cc1coc2cc3c(cc12)CCC3 (configuration not stated) | 19.4%
CC1=Nc2cccc3cccc(c23)N1C | 25.2%
C=CCN(CC=C)C(=O)Nc1ccc2nc(C)sc2c1 | 8.1%
Cc1cc(C)c(Nc2cc(S(=O)(=O)O)c(N)c3c2C(=O)c2ccccc2C3=O)c(C)c1 | 91.5% (active)
CCOC(=O)C1C(=O)NC(SCC(=O)Nc2nccs2)=C(C#N)C1c1ccccc1OCC (configuration not stated) | 54.2% (active)
COc1ccc(CCC(=O)NNC(=S)Nc2cccc(C(C)=O)c2)cc1 | 1.2%
CC(O)[C@@H](C(=O)N1CCNCC1)n1cc(CCCCN)nn1 (some centres not stated) | 4%
NC(=O)c1c(NC(=S)Nc2ccc(F)cc2)sc2c1CCCC2 | 18.7%
O=C1c2ccccc2C(=O)N1CN(C(=O)COc1ccccc1)c1ccccc1 | 3.5%
COc1ccc(-c2nc(CN3CCC(c4ccccc4)CC3)c(C)o2)cc1OC | 12.5%
CC(NC(=O)NC12CC3CC(CC(C3)C1)C2)c1ccc2c(c1)OCO2 (configuration not stated) | -7.3%
Cc1ccc(C(=O)CSc2nsc(C)c2C#N)cc1 | 7.2%
CCNC(=O)CC1SC(=Nc2ccc(C)cc2)NC1=O (configuration not stated) | -4.7%
CC1=NC(C(F)(F)F)(C(F)(F)F)C2=C(CC(C)(C)CC2=O)N1Cc1ccco1 | 6%
COc1ccccc1NS(=O)(=O)c1cc(N)ccc1N1CCCCC1 | 67.5% (active)
COC(=O)c1c(N2C(=O)CC(Sc3ccccc3C(=O)O)C2=O)sc(C)c1C (configuration not stated) | -16.2%
CCOC(=O)N1CCN(CCC(=O)c2ccc(Cl)cc2)CC1 | 57.4% (active)
CN(C)c1ncccc1-c1nc2ccccc2s1 | -2.6%
CCn1c(CCc2ccccc2)n[nH]c1=S | -3%
COc1ccccc1NS(=O)(=O)c1cccc(NC(=O)c2ccc3ccccc3n2)c1 | 17.4%
CCOC(=O)C1(CCOC)CCN(Cc2ccccc2-c2ccco2)CC1 | 3.5%
O=C(COc1ccccc1O)N1CCN(C(=O)c2ccco2)CC1 | 4%
NC(N)=Nc1nc(C2COc3ccccc3O2)cs1 (configuration not stated) | -4%

SMILES | inhibition
CCOC(=O)c1c(NC(=S)Nc2ccc(Cl)cc2)sc(C)c1C | -3.5%
COc1ccc(C)cc1NC(=O)C(Sc1nnc2ccccn12)c1ccccc1 (configuration not stated) | -1%
Cc1cc2c(C)cc(=O)oc2c2c1NCCC2 | 25.3%
COC(=O)C1Sc2[nH]c(=O)sc2C2c3ccccc3OC(=O)C12 (configuration not stated) | 10.6%
FC(F)(F)c1cccc(NC(=S)N2CCN(c3ccccn3)CC2)c1 | -17%
O=C(Nc1nc2c(s1)CCCC2)c1nn(Cc2ccccc2)c(=O)c2ccccc12 | 0.4%
CCOC(=O)c1c(-c2ccc(C)s2)csc1NC(=O)c1cccs1 | 1.1%
O=C(O)CSc1nnc(Cn2nnc3ccccc32)n1CCc1ccccc1 | -12.5%
CCN(CC)C(=S)SC1=CCS(=O)(=O)C1 | 102% (active)
COC(=O)[C@@H](N)Cc1ccc(O)cc1 | 2.6%
Cc1nnc(Sc2cc(NCCO)c([N+](=O)[O-])c3nonc23)s1 | -0.7%
Cc1cc(C)c(S(=O)(=O)/N=C2/C=C(SCC(=O)O)C(=O)c3ccccc32)cc1C | -23.3%
COc1ccccc1OCc1nc(-c2cccc([N+](=O)[O-])c2)no1 | 2.9%
O=[N+]([O-])c1ccc(Sc2n[nH]c(-c3ccco3)n2)nc1 | 8.5%
CCOc1cc(C2C(C(=O)O)c3cc(OCC)c(OCC)cc3C(=O)N2C)ccc1O (configuration not stated) | 6%
CN1CCc2cccc3c2[C@H]1Cc1ccc(O)c(O)c1-3 | 79.7% (active)
Cc1ccc(S(=O)(=O)NCC(=O)N2CCCC2)cc1 | -10.6%
Nc1cc(-c2ccncc2)c[nH]c1=O | 50.4% (active)
O=C1CCCC/C1=C/Nc1ccc2c(c1)OCO2 | -14.5%
Cc1cc(C)nc(Nc2n[nH]c(-c3ccccc3C)n2)n1 | 3.4%
Cn1c(SCC(=O)N=Nc2c(O)[nH]c3ccccc23)nc2ccccc21 | 3.1%
CN(C)C=Nc1nonc1N | -5.6%
COc1ccccc1NS(=O)(=O)c1cc(NC(C)=O)ccc1N1CCCCC1 | 52.7% (active)
O=C(CNC(=O)c1ccc(S(=O)(=O)N2CCCC2)cc1)N/N=C/c1ccc(Cl)cc1Cl | 9.4%
Cc1cc([N+](=O)[O-])nn1CCCC(=O)Nc1sc2c(c1C(N)=O)CCCC2 | 53% (active)

SMILES | inhibition
CCNc1nc(NCC)nc(N/N=C/c2ccc(N(C)C)cc2)n1 | -12.9%
NC(=O)c1cc2cc(Cc3ccccc3Cl)ccc2oc1=O | -1.2%
CCN(C(=O)c1cc2cccc(OC)c2oc1=O)C1CCCCC1 | -7.8%
Cc1ccc(C2CC(C(F)(F)F)n3ncc(C(=O)NCc4ccco4)c3N2)cc1 (configuration not stated) | 108% (active)
Oc1c(Cl)cc(Cl)c2cccnc12 | 21.3%
COC(=O)c1ccc(C)c(NC(=O)CCc2ccc(OC)cc2)c1 | 11.9%
CCOC(=O)CC1C(=O)NCCN1C(=O)c1ccc(F)cc1F (configuration not stated) | -8.1%
COc1ccc(-c2nn[nH]n2)cc1OC | -5%
O=C(O)c1ccc(Nc2ncnc3c2cnn3Cc2ccccc2)cc1 | 7.1%
COc1ccc2nc(C(C)O)[nH]c2c1 (configuration not stated) | 5.1%
CCOc1cc(Cl)c(NC(=O)c2ccco2)cc1OCC | 10.1%
O=C(CCNC(=O)c1ccco1)Nc1ccc(Cl)cc1 | 4.4%
O=C(Cn1cnc2ccccc2c1=O)NCCC(=O)Nc1ccc2c(c1)OCO2 | -1.6%
CCC1CCCCN1C(=O)COc1cccc2c1CCN(C)C2=O (configuration not stated) | -3.6%
Cc1cc(C)cc(N(C(=O)CNS(=O)(=O)c2ccccc2)C(C(=O)NCc2ccccc2)c2ccc(C)o2)c1 (configuration not stated) | 18.8%
NC(=O)CSc1nnc(C2CC2)n1-c1ccccc1 | -7.8%
Cc1sc(NC(=S)NC(=O)c2ccco2)c(C(N)=O)c1C | 50.4% (active)
CCOC(=O)c1c(C)nc2ccc(C)cn12 | -2.7%
COc1ccccc1-n1c(-c2ccc(NS(C)(=O)=O)cc2)n[nH]c1=S | -0.6%
CNCc1ccccc1Sc1ccc(O)c(O)c1 | 74.9% (active)
CC[n+]1c(C)sc2cc(C)ccc21 | 77% (active)
CCOC(=O)N1CCN(c2cc(N(C)CCO)c([N+](=O)[O-])c3nonc23)CC1 | 20.8%
Cc1ccc(Cl)cc1NC(=O)N[C@@H](C)C(=O)O | -0.2%
Oc1c(C(c2cccs2)N2CCN(c3ccccc3)CC2)sc2ncnn12 (configuration not stated) | -6.2%
C/C(=N\NC(=O)c1nn(C)c(C)c1Br)c1cccc(NC(=O)c2ccoc2C)c1 | -8.4%

SMILES | inhibition
O=C(CCN1C(=O)C2CC=CCC2C1=O)N1CCN(c2ccccn2)CC1 (configuration not stated) | -3.3%
OCCNCc1cc(Br)ccc1OCc1ccc(Cl)cc1 | 10.8%
Cc1ccc(N=C2CSC(=O)N2)cc1 | 8.6%
O=C(NC(Cc1c[nH]c2ccccc12)C(=O)N/N=C/c1ccc(Cl)cc1)c1cccs1 (configuration not stated) | 18.1%
O=c1ccc2cc3c([nH]c4ccc(Br)cc43)oc-2c1O | 70.2% (active)
COC(=O)c1ccccc1NC(=S)N1CCN(c2ccccn2)CC1 | 7.2%
OCC(CO)(CO)N=Cc1c(O)ccc2ccccc12 | 37.3%
C=CC[n+]1c(/C=C2\C=Cc3cc(C)ccc3N2CC)ccc2ccccc21 | 16.7%
COc1ccccc1NC(=O)CCN1CCCCCC1 | -1.2%
COC(=O)C1=C(NC(=O)c2ccccc2C)CCS1 | -17.4%
Cc1ccc(CC2CC(=O)N(C(Cc3ccccc3)C(=O)O)C2=O)cc1 (configuration not stated) | 0.9%
CCN(CC)c1ccc2c(C)c(Cl)c(=O)oc2c1 | -1.5%
N#Cc1ccc(NC(=S)NC(=O)CCc2ccc(S(=O)(=O)N3CCOCC3)cc2)cc1 | 8.9%
c1ccc(-c2ccccc2-n2cnnn2)cc1 | -7.6%
CCOC(=O)C(NC(=O)CC)(Nc1ccc(S(=O)(=O)Nc2ncccn2)cc1)C(F)(F)F (configuration not stated) | 0.5%
CCN1CCCC1CNS(=O)(=O)c1cccc(C(F)(F)F)c1 (configuration not stated) | -14.5%
COC(=O)C(N)Cc1ccc(O)c(O)c1 (configuration not stated) | 56.9% (active)
COc1ccc(S(=O)(=O)Nc2ccc(O)c(Sc3ncn[nH]3)c2)cc1 | 10.6%
COc1ccc(Cn2c(-c3ccc(Br)cc3)c[n+]3ccccc23)cc1 | -1.6%
O=S1(=O)CCN2C(c3cccc4ccccc34)=CSC2=N1 | 2.1%
CCCCn1cnc(C(=O)OCC)c1N | -3.8%
COc1ccc(C(O)c2nccn2Cc2ccccc2)cc1OC (configuration not stated) | 9.1%
